The full data set covers some 8,800 targets. This sample favours those with a hit. About 0.5% of all pairs of compound and target were hits.
What was measured:
Assay in all cases: log2 fold change, soluble protein after heating vs DMSO (PISA); higher = thermal stabilisation; K562 lysate, 10 uM; active = over 0.2 and 3.5 SD of the protein, either way, in both replicates (recomputed)
ibrutinib = compound: C=CC(=O)N1CCC[C@@H](n2nc(-c3ccc(Oc4ccccc4)cc3)c3c(N)ncnc32)C1 [ibrutinib]
Outline: (§1)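 Values give the log-two fold change in thermal stability against solvent controls, from duplicates. Crude K562 extract at 1 mg/mL protein, made by dounce homogenisation in PBS pH 7.4 with 1 mM MgCl2, was treated with 10 μM compound for 30 min. After 3 min heating across 48°C-58°C, aliquots were pooled, adjusted to 0.5% NP-40 at 4°C and centrifuged at 21,000xg for 90 min. The supernatant was measured by TMTpro 16plex LC-MS/MS with channel sums equalised.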

[1] = compound: CC(=O)c1cnc2ccc(-c3cc(Cl)c(O)c(Cl)c3)nc2c1N[C@H]1CC[C@H](CN(C)C)CC1
Outline: as §1

ralimetinib = compound: CC(C)(C)Cn1c(N)nc2ccc(-c3[nH]c(C(C)(C)C)nc3-c3ccc(F)cc3)nc21 [ralimetinib]
Outline: as §1

[2] = compound: CC(C)(O)CC(=O)NCCn1ccc2ncnc(Nc3ccc(Oc4cccc(C(F)(F)F)c4)c(Cl)c3)c21
Outline: as §1

[3] = compound: CC(C)C1=C2N=C(C=C(N2N=C1)NCC3=CC=CC=C3)NCCCCCCN
Outline: as §1

[4] = compound: CC1=C(C(CC(=O)N1)C2=CC=C(C=C2)C(F)(F)F)C(=O)NC3=C(C=C4C(=C3)C=NN4)F
Outline: as §1

[5] = compound: CC1=C(C2=C(C=C1)C(=O)C3=CC=CC=C3N2CCCN)C
Outline: as §1

[6] = compound: CC1=C(C=C(C=C1)NC(=O)C2=CC(=CC=C2)C(C)(C)C#N)NC3=CC4=C(C=C3)N=CN(C4=O)C
Outline: as §1

[7] = compound: CC1=C(C=C(C=C1)NC(=O)C2=CC(=CC=C2)N(C)C)NC(=O)C3=CC=C(C=C3)O
Outline: as §1

[8] = compound: CC1=CC=C(C=C1)SC2=C3C=C(SC3=CN=C2)C(=O)N
Outline: as §1

vemurafenib = compound: CCCS(=O)(=O)Nc1ccc(F)c(C(=O)c2c[nH]c3ncc(-c4ccc(Cl)cc4)cc23)c1F [vemurafenib]
Outline: as §1

[9] = compound: CCCS(=O)(=O)Nc1ccc(F)c(C(=O)c2c[nH]c3ncc(Cl)cc23)c1F
Outline: as §1

barasertib = compound: CCN(CCCOc1ccc2c(Nc3cc(CC(=O)Nc4cccc(F)c4)[nH]n3)ncnc2c1)CCOP(=O)(O)O [barasertib]
Outline: as §1

volasertib = compound: CC[C@@H]1C(=O)N(C)c2cnc(Nc3ccc(C(=O)N[C@H]4CC[C@H](N5CCN(CC6CC6)CC5)CC4)cc3OC)nc2N1C(C)C [volasertib]
Outline: as §1

[10] = compound: CCn1c(C(=O)N(C2CC2)C2CC2)cc2c3c(ncn3C)c(Nc3cc(C)n(C)n3)nc21
Outline: as §1

[11] = compound: CCn1cc(-c2ccnc3[nH]c(-c4cccc(CN(C)C)c4)cc23)c(-c2ccc(NC(=O)N(C)C)cc2)n1
Outline: as §1

[12] = compound: CN1CCC(CNc2ccc3ncc(-c4cccc(OC(F)(F)F)c4)n3n2)CC1
Outline: as §1

saracatinib = compound: CN1CCN(CCOc2cc(OC3CCOCC3)c3c(Nc4c(Cl)ccc5c4OCO5)ncnc3c2)CC1 [saracatinib]
Outline: as §1

sotrastaurin = compound: CN1CCN(c2nc(C3=C(c4c[nH]c5ccccc45)C(=O)NC3=O)c3ccccc3n2)CC1 [sotrastaurin]
Outline: as §1

[13] = compound: CC[C@@H]1C(=O)N(C)c2cnc(Nc3ccc(C(=O)NC4CCN(C)CC4)cc3OC)nc2N1C1CCCC1
Outline: as §1

Measured: log2 fold change

ANXA13 isoform 2 (UniProt P27216)
UniProt P27216, sequence (P27216 whole entry, looked up): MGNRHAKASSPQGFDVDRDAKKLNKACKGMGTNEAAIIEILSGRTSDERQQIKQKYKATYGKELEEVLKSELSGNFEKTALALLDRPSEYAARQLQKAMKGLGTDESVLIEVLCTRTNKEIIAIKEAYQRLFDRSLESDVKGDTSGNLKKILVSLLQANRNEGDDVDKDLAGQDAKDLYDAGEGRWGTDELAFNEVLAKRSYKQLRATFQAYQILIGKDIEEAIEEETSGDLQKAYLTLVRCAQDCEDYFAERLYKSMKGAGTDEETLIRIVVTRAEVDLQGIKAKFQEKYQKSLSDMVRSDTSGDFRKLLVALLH
inactive: ibrutinib 0.051 | [1] 0.092 | ralimetinib 0.022 | [2] 0.169 | [3] -0.057 | [4] -0.034 | [5] 0.062 | [6] 0.053 | [7] -0.001 | [8] 0.06 | vemurafenib -0.129 | [9] -0.071 | barasertib 0.091 | volasertib -0.035 | [10] 0.131 | [11] -0.179 | [12] 0.106 | saracatinib 0.004 | sotrastaurin -0.001

ABHD11 (UniProt Q8NFV4)
UniProt Q8NFV4, sequence (Q8NFV4 whole entry, looked up): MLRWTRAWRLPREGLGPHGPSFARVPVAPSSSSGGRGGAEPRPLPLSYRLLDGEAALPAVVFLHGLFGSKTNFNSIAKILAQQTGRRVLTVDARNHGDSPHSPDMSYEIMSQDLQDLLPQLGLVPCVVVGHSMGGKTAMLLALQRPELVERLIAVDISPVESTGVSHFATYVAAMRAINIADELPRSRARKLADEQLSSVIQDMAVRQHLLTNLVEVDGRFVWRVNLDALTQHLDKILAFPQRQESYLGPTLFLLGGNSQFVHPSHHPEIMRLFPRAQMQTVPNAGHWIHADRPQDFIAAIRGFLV
inactive: ibrutinib -0.012 | [1] 0.057 | ralimetinib -0.04 | [2] -0.048 | [3] -0.2 | [4] 0.018 | [5] -0.241 | [6] -0.013 | [7] 0 | [8] -0.017 | vemurafenib 0.062 | [9] -0.051 | barasertib 0.093 | [13] -0.029 | volasertib -0.082 | [10] 0.028 | [11] -0.109 | [12] 0.024 | saracatinib -0.026 | sotrastaurin -0.016

ANXA2 isoform 2 (UniProt P07355)
UniProt P07355, sequence (P07355 whole entry, looked up): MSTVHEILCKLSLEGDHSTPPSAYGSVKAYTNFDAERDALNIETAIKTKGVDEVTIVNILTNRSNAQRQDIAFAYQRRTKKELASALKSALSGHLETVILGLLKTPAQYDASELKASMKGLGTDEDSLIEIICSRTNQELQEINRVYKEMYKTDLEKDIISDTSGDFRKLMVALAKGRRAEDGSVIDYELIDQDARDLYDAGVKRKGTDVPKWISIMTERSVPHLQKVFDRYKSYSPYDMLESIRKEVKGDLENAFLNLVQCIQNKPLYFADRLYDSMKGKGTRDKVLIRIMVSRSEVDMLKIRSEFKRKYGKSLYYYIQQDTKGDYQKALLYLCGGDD
inactive: ibrutinib -0.013 | [1] 0.012 | ralimetinib -0.009 | [2] 0.033 | [3] -0.01 | [4] 0.006 | [5] 0.048 | [6] -0.024 | [7] -0.01 | [8] 0.013 | vemurafenib -0.03 | [9] -0.004 | barasertib -0.021 | [13] 0 | volasertib 0.017 | [10] 0.033 | [11] -0.003 | [12] -0.02 | saracatinib 0.013 | sotrastaurin -0.012

ABHD12 isoform 2 (UniProt Q8N2K0)
UniProt Q8N2K0, sequence (Q8N2K0 whole entry, looked up): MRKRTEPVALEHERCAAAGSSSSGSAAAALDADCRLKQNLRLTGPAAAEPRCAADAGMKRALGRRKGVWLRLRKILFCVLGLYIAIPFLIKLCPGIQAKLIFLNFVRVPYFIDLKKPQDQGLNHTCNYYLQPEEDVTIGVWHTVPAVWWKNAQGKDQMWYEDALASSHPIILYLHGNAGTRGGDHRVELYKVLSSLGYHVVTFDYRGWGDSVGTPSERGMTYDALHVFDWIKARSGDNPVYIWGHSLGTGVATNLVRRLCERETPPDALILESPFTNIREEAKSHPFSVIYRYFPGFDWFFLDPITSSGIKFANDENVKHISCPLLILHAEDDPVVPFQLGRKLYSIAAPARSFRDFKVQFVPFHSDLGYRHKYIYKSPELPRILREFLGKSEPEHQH
inactive: ibrutinib -0.039 | [1] -0.03 | ralimetinib 0.043 | [2] -0.014 | [3] 0.05 | [4] 0.052 | [5] 0.021 | [6] 0.022 | [7] -0.05 | [8] 0.033 | vemurafenib -0.049 | [9] 0.077 | barasertib -0.015 | [13] 0.034 | volasertib 0.006 | [10] -0.055 | [11] 0.119 | [12] -0.111 | saracatinib -0.039 | sotrastaurin 0.018

AARS2 (UniProt Q5JTZ9)
inactive: ibrutinib 0 | [1] -0.052 | ralimetinib 0.025 | [2] -0.018 | [3] 0.029 | [4] 0.009 | [5] 0.02 | [6] -0.006 | [7] 0.035 | [8] -0.03 | vemurafenib 0.041 | [9] -0.052 | barasertib 0.029 | [13] -0.055 | volasertib -0.037 | [10] 0.027 | [11] 0.027 | [12] -0.053 | saracatinib 0.003 | sotrastaurin 0.031

AP1G2 (UniProt O75843)
UniProt O75843, sequence (O75843 whole entry, looked up): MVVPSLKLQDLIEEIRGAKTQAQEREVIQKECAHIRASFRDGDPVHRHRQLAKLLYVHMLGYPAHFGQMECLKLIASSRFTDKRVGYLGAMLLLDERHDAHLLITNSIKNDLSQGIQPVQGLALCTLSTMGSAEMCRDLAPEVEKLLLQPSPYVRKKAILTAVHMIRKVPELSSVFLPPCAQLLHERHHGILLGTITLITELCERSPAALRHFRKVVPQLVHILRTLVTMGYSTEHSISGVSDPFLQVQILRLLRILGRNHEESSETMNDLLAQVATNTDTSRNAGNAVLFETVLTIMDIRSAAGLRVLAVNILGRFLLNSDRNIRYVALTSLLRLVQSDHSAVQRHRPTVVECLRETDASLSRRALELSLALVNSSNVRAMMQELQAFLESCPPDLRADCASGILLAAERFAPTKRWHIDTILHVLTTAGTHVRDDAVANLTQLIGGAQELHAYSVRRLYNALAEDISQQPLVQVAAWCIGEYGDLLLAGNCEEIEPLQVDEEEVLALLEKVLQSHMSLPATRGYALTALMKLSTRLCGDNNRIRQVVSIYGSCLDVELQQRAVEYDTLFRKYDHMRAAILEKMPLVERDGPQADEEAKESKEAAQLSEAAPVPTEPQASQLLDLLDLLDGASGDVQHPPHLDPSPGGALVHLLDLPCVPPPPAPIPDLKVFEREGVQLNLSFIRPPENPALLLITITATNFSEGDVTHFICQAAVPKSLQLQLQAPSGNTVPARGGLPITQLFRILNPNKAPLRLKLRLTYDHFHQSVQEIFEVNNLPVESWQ
inactive: ibrutinib 0.012 | [1] -0.087 | ralimetinib 0.069 | [2] 0.013 | [3] -0.121 | [4] -0.109 | [5] -0.156 | [6] -0.011 | [7] 0.023 | [8] -0.027 | vemurafenib -0.057 | [9] 0.044 | barasertib 0.011 | [13] -0.014 | volasertib -0.053 | [10] -0.003 | [11] -0.007 | [12] 0.032 | saracatinib -0.032 | sotrastaurin 0.022

ARHGAP6 (UniProt O43182)
inactive: ibrutinib 0.081 | [1] -0.008 | ralimetinib -0.018 | [2] -0.038 | [3] -0.017 | [4] 0.101 | [5] -0.007 | [6] 0.002 | [7] 0.01 | [8] -0.018 | vemurafenib 0.074 | [9] 0.038 | barasertib 0.116 | [13] -0.038 | volasertib -0.107 | [10] -0.014 | [11] 0.072 | [12] -0.139 | saracatinib 0.031 | sotrastaurin -0.049

ALG8 (UniProt Q9BVK2)
UniProt Q9BVK2, sequence (Q9BVK2 whole entry, looked up): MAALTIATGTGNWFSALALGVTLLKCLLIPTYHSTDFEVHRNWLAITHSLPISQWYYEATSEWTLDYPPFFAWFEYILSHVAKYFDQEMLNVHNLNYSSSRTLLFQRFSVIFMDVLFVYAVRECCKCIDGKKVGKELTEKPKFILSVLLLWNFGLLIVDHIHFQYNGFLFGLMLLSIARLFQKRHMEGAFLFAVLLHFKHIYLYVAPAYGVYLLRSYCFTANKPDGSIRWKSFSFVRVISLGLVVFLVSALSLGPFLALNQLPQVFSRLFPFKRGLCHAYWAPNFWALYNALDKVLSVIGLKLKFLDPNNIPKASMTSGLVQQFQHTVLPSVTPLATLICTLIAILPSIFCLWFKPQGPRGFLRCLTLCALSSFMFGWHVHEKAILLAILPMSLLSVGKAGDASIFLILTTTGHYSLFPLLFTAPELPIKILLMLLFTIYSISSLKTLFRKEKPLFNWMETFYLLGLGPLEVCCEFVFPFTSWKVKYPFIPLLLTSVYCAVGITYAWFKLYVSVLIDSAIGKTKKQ
active: [11] -0.316
inactive: ibrutinib 0.017 | [1] -0.013 | ralimetinib 0.013 | [2] 0.036 | [3] -0.028 | [4] -0.005 | [5] 0.054 | [6] 0.027 | [7] -0.011 | [8] -0.003 | vemurafenib -0.038 | [9] -0.013 | barasertib 0 | [13] -0.084 | volasertib 0.034 | [10] 0.045 | [12] 0.001 | saracatinib 0.005 | sotrastaurin 0.038

AK4 (UniProt P27144)
UniProt P27144, sequence (P27144 whole entry, looked up): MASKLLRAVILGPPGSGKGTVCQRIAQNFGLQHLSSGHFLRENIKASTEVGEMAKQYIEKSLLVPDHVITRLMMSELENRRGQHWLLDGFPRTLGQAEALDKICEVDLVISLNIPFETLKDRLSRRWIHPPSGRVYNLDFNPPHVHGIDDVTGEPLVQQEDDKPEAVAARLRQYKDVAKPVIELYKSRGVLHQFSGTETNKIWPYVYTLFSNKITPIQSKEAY
inactive: ibrutinib 0.06 | [1] -0.019 | ralimetinib -0.036 | [2] -0.016 | [3] -0.008 | [4] 0.021 | [5] -0.005 | [6] 0.012 | [7] 0.022 | [8] -0.017 | vemurafenib -0.068 | [9] 0.018 | barasertib 0.11 | [13] -0.057 | volasertib -0.024 | [10] 0.023 | [11] -0.036 | [12] -0.002 | saracatinib -0.016 | sotrastaurin 0.05

ANXA11 (UniProt P50995)
UniProt P50995, sequence (P50995 whole entry, looked up): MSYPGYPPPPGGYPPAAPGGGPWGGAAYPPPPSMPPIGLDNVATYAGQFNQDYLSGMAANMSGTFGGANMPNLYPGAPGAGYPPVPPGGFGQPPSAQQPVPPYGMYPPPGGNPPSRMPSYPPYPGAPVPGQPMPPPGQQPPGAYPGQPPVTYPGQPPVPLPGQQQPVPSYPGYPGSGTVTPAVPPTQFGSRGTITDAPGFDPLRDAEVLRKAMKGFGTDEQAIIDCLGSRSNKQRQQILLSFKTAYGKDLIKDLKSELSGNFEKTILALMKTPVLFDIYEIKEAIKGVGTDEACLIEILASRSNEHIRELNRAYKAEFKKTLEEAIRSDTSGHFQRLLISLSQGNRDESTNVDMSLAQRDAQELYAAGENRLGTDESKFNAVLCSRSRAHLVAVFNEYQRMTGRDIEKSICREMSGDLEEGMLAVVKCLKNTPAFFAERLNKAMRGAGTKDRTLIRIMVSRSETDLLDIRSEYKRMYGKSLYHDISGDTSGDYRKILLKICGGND
inactive: ibrutinib -0.005 | [1] -0.027 | ralimetinib -0.002 | [2] 0.057 | [3] 0.034 | [4] -0.031 | [5] 0.023 | [6] -0.041 | [7] 0.01 | [8] 0 | vemurafenib 0.02 | [9] -0.013 | barasertib 0.002 | [13] 0.024 | volasertib -0.031 | [10] 0.044 | [11] -0.049 | [12] -0.01 | saracatinib -0.009 | sotrastaurin -0.017

ACOX1 isoform 2 (UniProt Q15067)
UniProt Q15067, sequence (Q15067 whole entry, looked up): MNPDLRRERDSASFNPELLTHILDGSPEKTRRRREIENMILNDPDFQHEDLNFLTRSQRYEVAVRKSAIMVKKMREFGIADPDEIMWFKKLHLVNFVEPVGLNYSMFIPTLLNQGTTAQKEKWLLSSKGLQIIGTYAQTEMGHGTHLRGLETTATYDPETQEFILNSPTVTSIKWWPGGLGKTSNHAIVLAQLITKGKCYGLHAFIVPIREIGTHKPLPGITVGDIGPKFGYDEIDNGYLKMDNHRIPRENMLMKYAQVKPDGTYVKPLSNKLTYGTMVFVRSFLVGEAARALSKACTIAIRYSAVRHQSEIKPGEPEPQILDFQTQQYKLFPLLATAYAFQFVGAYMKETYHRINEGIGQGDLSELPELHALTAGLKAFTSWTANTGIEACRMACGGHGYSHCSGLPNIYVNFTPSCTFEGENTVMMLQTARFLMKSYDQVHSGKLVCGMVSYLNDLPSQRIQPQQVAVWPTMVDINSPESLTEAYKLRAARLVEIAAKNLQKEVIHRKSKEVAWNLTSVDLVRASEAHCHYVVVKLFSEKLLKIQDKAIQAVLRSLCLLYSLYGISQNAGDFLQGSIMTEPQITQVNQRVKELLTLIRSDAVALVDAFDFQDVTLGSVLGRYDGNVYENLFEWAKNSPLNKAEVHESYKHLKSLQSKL
inactive: ibrutinib 0.036 | [1] 0.052 | ralimetinib 0.098 | [2] -0.044 | [3] -0.013 | [4] -0.016 | [5] -0.043 | [6] 0.001 | [7] -0.026 | [8] -0.024 | vemurafenib 0.017 | [9] 0.003 | barasertib -0.029 | [13] 0.015 | volasertib 0.053 | [10] -0.026 | [11] -0.038 | [12] 0.1 | saracatinib -0.014 | sotrastaurin 0.004

APOB (UniProt P04114)
inactive: ibrutinib -0.025 | [1] -0.016 | ralimetinib -0.052 | [2] -0.195 | [3] 0.011 | [4] -0.02 | [5] -0.089 | [6] 0.063 | [7] -0.005 | [8] -0.036 | vemurafenib -0.006 | [9] 0.039 | barasertib 0.03 | [13] -0.009 | volasertib 0.026 | [10] -0.189 | [12] 0.092 | saracatinib 0.029 | sotrastaurin 0.024
active: [11] -0.224

ABCF3 (UniProt Q9NUQ8)
inactive: ibrutinib 0.008 | [1] 0.035 | ralimetinib 0.067 | [2] 0.046 | [3] -0.013 | [4] 0.009 | [5] -0.012 | [6] -0.02 | [7] 0.018 | [8] 0.001 | vemurafenib 0.013 | [9] 0.037 | barasertib 0.03 | [13] -0.079 | volasertib -0.099 | [10] 0.044 | [11] 0.015 | [12] -0.059 | saracatinib -0.006 | sotrastaurin 0.033

ADAMTS5 (UniProt Q9UNA0)
UniProt Q9UNA0, sequence (Q9UNA0 whole entry, looked up): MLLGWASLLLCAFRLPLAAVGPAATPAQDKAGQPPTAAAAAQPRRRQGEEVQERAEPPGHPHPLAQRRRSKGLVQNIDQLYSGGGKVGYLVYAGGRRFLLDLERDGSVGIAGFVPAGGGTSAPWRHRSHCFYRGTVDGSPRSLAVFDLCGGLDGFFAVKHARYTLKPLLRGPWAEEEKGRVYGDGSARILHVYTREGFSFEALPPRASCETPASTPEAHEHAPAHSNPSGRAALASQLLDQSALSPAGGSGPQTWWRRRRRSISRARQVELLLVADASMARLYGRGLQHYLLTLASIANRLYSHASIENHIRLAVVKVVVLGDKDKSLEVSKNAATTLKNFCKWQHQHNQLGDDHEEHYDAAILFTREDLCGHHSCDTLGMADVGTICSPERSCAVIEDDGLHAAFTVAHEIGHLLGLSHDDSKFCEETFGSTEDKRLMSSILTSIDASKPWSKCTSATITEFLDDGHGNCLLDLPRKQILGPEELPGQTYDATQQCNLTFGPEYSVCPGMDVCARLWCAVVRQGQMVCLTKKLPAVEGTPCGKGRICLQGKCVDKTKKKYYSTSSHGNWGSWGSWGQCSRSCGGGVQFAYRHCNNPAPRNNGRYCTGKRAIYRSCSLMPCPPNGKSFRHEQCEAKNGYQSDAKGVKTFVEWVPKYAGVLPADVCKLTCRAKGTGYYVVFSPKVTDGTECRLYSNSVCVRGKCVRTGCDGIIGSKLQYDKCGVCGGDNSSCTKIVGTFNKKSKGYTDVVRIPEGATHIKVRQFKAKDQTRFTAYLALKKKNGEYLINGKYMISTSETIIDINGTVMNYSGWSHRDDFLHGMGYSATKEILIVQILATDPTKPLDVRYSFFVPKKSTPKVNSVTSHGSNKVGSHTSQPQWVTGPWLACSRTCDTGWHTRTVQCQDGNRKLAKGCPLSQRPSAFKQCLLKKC
inactive: ibrutinib 0.032 | [1] -0.057 | ralimetinib -0.016 | [2] -0.186 | [3] -0.011 | [4] 0.008 | [5] -0.067 | [6] 0.093 | [7] -0.031 | [8] -0.076 | vemurafenib 0.063 | [9] 0.047 | barasertib 0.038 | [13] 0.066 | volasertib 0.038 | [10] -0.15 | [12] 0.292 | saracatinib 0.083 | sotrastaurin -0.045
active: [11] -0.939

ABL1 isoform 2 (UniProt P00519)
inactive: ibrutinib 0.157 | [1] 0.077 | ralimetinib 0.019 | [2] 0.024 | [3] -0.017 | [4] -0.014 | [5] -0.01 | [6] 0.048 | [7] 0.011 | [8] -0.043 | vemurafenib 0.05 | [9] 0.125 | barasertib 0.031 | [13] -0.03 | volasertib -0.012 | [10] -0.048 | [11] 0.156 | [12] -0.097 | sotrastaurin -0.012

AGPAT1 (UniProt Q99943)
inactive: ibrutinib -0.121 | [1] -0.05 | ralimetinib 0.027 | [2] -0.051 | [3] -0.026 | [4] 0.06 | [5] 0.012 | [6] 0.02 | [7] 0.043 | [8] 0.042 | vemurafenib 0.008 | [9] 0.016 | barasertib 0.038 | [13] -0.013 | volasertib 0.006 | [10] -0.004 | [11] 0.068 | [12] -0.049 | saracatinib 0.038 | sotrastaurin -0.009
